Consider 29 molecules from PubChem BioAssay (NCATS).

Records with an inconclusive call do not appear. A call without a number means that no potency is given here. Calls of active or inactive are those of the source. Calls come from the whole dose curve; as a rule, active = well fitted inhibition curve with a large enough effect; inconclusive = small, poorly fitted or top-dose-only effect; inactive = no such curve, though single readings can be large or run the other way. Where a SMILES comes first, the peptide text is derived from it. [ ]: non-standard residue; d: D form. ξ: configuration not given here. dPhe(4-Cl) = N[C@H](Cc1ccc(Cl)cc1)C(=O)O; d2Nal = N[C@H](Cc1ccc2ccccc2c1)C(=O)O; ξPhe(βξ-Me) = CC(c1ccccc1)C(N)C(=O)O; dCit = NC(=O)NCCC[C@@H](N)C(=O)O; d3Pal = N[C@H](Cc1cccnc1)C(=O)O; ξLac(3-iPr) = CC(C)CC(O)C(=O)O; NMeV = CN[CH](C(=O)O)C(C)C; GABA = NCCCC(=O)O; βAla = NCCC(=O)O
Potency is the fitted concentration of half-maximal effect.

This test can be described thus: Primary qHTS for inhibitors of nuclear receptor binding SET domain protein 2 (NSD2) in an RCH-ACV wild type WT cells (2C) (AID 1645877). Note: nearly all actives have a fitted effect of over 70% in size. The settings on record: RCH-ACV (leukaemia line) NSD2 WT (2C) viability, CellTiter-Glo, 72 h; series mostly up to 44.9 µM. Background: Quantitative high-throughput screening tests each substance at several concentrations.
With `CO[C@H]1C[C@@H]2CC[C@@H](C)[C@@](O)(O2)C(=O)C(=O)N2CCCC[C@H]2C(=O)O[C@H]([C@H](C)C[C@@H]2CC[C@@H](OP(C)(C)=O)[C@H](OC)C2)CC(=O)[C@H](C)/C=C(\C)[C@@H](O)[C@@H](OC)C(=O)[C@H](C)C[C@H](C)/C=C/C=C/C=C/1C`, the Potency was 46.8 nM (active).

For `CC(C)CC1OC(=O)C2CCCN2C(=O)CCNC(=O)C(Cc2ccccc2)NC(=O)C(C(C)C)N(C)C(=O)C(C(C)C)N(C)C1=O` (centres undefined) (cyclo([ξLac(3-iPr)][NMeV][NMeV]F[βAla]P); configuration not given here), the Potency result was “inactive”.

Take `CC(=O)N[C@H](Cc1ccc2ccccc2c1)C(=O)N[C@H](Cc1ccc(Cl)cc1)C(=O)N[C@H](Cc1cccnc1)C(=O)N[C@@H](CO)C(=O)N[C@@H](Cc1ccc(O)cc1)C(=O)N[C@H](CCCNC(N)=O)C(=O)N[C@@H](CC(C)C)C(=O)N[C@@H](CCCN=C(N)N)C(=O)N1CCC[C@H]1C(=O)N[C@H](C)C(N)=O` (Ac-[d2Nal][dPhe(4-Cl)][d3Pal]SY[dCit]LRP[dA]-NH2): the Potency entry is “inactive”.

Turning to `CC/C=C\C/C=C\C/C=C\CCCCCCCC(=O)OCC(O)COC1OC(CO)C(O)C(O)C1O` (centres undefined), the Potency entry is “inactive”.

With `COc1c2c(c(C)c3c1C(=O)OC3)OC1(C)CC(O)C(C(C)(C)O)C(C)(CCC(=O)O)C1C2` (centres undefined), the Potency entry is “inactive”.

Turning to `CC1(C)CCCC2(C)C1C(O)C=C(CO)C2(O)CO` (centres undefined), the Potency entry is “inactive”.

As to `Cc1nc(NC(=O)N2CCCC2C(N)=O)sc1-c1csc(C(C)(C)C)n1` (centres undefined), the Potency was 4090 nM (active).

For `CC1NC(=O)CCCNC(=O)C(Cc2c[nH]c3ccccc23)NC(=O)C(C)NC(=O)C(C(C)C)NC(=O)C(C(C)c2ccccc2)NC(=O)C(C(C)C)NC1=O` (stereo not drawn) (cyclo([GABA]AV[ξPhe(βξ-Me)]VAW); configuration not given here), the Potency result was “inactive”.

In the case of `C=C[C@H]1C(O[C@@H]2O[C@H](CO)[C@@H](O)[C@H](O)[C@H]2O)OC=C2C(=O)N3CCc4c([nH]c5ccccc45)[C@H]3C[C@H]21` (some centres undefined), the Potency entry was “inactive”.

Regarding `CC(C)C(N)C(=O)OCCOCn1cnc2c(=O)[nH]c(N)nc21` (centres undefined), the Potency entry was “inactive”.

For `C=C1[C@H](OC(C)=O)[C@H]2[C@@H](OC(C)=O)[C@](C)(OC(C)=O)C[C@]2(OC(C)=O)C(=O)[C@H](C)/C=C/C(C)(C)C(=O)[C@H](OC(=O)C(C)CC)[C@H]1OC(C)=O` (some centres undefined), the Potency entry was “inactive”.

For `CC(C)CC(=O)O[C@@H]1OC=C(CO[C@@H]2O[C@H](CO)[C@@H](O)[C@H](O)[C@H]2O)[C@H]2[C@@H]3O[C@H]3[C@@](O)(CO)[C@@H]12`, the Potency result was “inactive”.

Consider `COc1cc(O)cc(C)c1C(=O)O[C@@H]1[C@H](O)[C@@H](CO)O[C@H]1n1ccc(=O)[nH]c1=O`, for which the Potency result was “inactive”.

Regarding `CC(=O)O[C@H]1CC(C)(C)CC2[C@@]13[C@H](O)C[C@]1(C)[C@@]2(CCC2[C@@]4(C)CC[C@H](O[C@@H]5OC[C@H](O[C@@H]6O[C@H](CO)[C@@H](O)[C@H](O)[C@H]6O[C@@H]6OC[C@@H](O)[C@H](O)[C@H]6O)[C@H](O)[C@H]5O[C@@H]5O[C@H](CO)[C@@H](O)[C@H](O)[C@H]5O)C(C)(C)C4CC[C@]21C)O[C@@H]3O` (some centres undefined), the Potency was 1090 nM (active).

For the molecule `C[C@H](NC(c1cccc2[nH]c(=O)c(=O)[nH]c12)P(=O)(O)O)c1ccc(Br)cc1` (some centres undefined), the Potency entry was “inactive”.

As to `CC1=CC(=O)CC(C)(CO)C1(O)/C=C/C(C)O[C@@H]1O[C@H](CO)[C@@H](O)[C@H](O)[C@H]1O` (some centres undefined), the Potency result is “inactive”.

For the molecule `COC(=O)C1=CO[C@@H](O[C@@H]2O[C@H](CO)[C@@H](O)[C@H](O)[C@H]2O)[C@@H]2[C@@](C)(O)[C@@H](OC(=O)/C=C/c3ccc(O)cc3)C[C@]12O`, the Potency entry is “inactive”.

As for `COC(=O)c1ccc(OC(CO)C(O)c2ccc(O)c(OC)c2)c(OC)c1` (centres undefined), the Potency entry is “inactive”.

As for `CN(C)c1ccc2c(c1)OC(N)=C(C#N)C2c1cccc(C(F)(F)F)c1` (centres undefined), the Potency is 916 nM (active).

For the molecule `CC(=O)OC1C(OC(=O)c2ccccc2)C2C(C)(C)CC(=O)CC2(C)C23CCC(C)(C2)C(O)CC13` (centres undefined), the Potency result is “inactive”.

Regarding `CN1c2ccccc2C(=O)N2CCC3c4ccccc4NC3C21` (centres undefined), the Potency was 2010 nM (active).

With `CC1(C)CC2C(O)c3cocc3CC(C)(O)C2C1` (centres undefined), the Potency entry is “inactive”.

As to `CC(C)C(C#N)O[C@@H]1O[C@H](CO[C@@H]2O[C@@H](C)[C@H](O)[C@@H](O)[C@H]2O)[C@@H](O)[C@H](O)[C@H]1O` (some centres undefined), the Potency result is “inactive”.

For the molecule `Cn1cncc1C(N)(c1ccc(Cl)cc1)c1ccc2c(c1)c(-c1cccc(Cl)c1)cc(=O)n2C` (centres undefined), the Potency is 833 nM (active).

On to `CC(C)(C)C(=O)CN1C(=O)[C@H](NC(=O)Nc2cccc(C(=O)O)c2)CN(C2CCCCC2)c2ccccc21`, for which the Potency result was “inactive”.

Consider `CC(C)c1cc(C(=O)N2CC[C@@H](NC(=O)C3CC3)C2)n[nH]1`, for which the Potency entry was “inactive”.

Regarding `O=C(O)Cc1cn(C2OCC(O)C(O)C2O[C@@H]2O[C@H](CO)[C@@H](O)[C@H](O)[C@H]2O)c2ccccc12` (some centres undefined), the Potency result was “inactive”.

Turning to `CC1CCC2(C=O)C(CO)=CCCC2C1(C)CC(=O)O` (centres undefined), the Potency entry was “inactive”.

With `Cc1c(CN2CCN(C(=O)C(C)O)CC2)sc2c(N3CCOCC3)nc(-c3cnc(N)nc3)nc12` (centres undefined), the Potency was 45.9 nM (active).
